BCR signal inh: chronic active BCR signaling inhibition | ABC-DLBCL IkBa-CBG/CBR reporter, luminescence ratio, 4 h | Potency, µM (titrated, usually from 46.1 µM), for inactives: at the top dose activity change, negative = inhibition, actives largely listed as inhibitors | 340,000 compounds, 0.05% hits; active = well fitted inhibition curve with a large enough effect in the signal ratio, with a control signal flat, not every such curve was filed as active; inconclusive = small, poorly fitted or top-dose-only effect, or effect the other way, or a change in a side signal; the % refers to the signal ratio;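 also: potency is read from the fitted curve at half-maximal effect; plate controls were basal doxycycline-induced cells for no effect and cells given 10 µM MG132 for full effect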
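TMD8 human ABC-DLBCL cells with doxycycline-inducible IκBα–green luciferase fusion and unfused red luciferase, in 0.5% FBS medium; compounds up to 46 uM, 4 h at 37C. Green/red luminescence ratio, filter-overlap corrected, fitted to concentration-response curves.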
D1 antag: blocks dopamine activation of the human D1 receptor; activity change, negative = inhibition, % at 10 µM; 360,000 compounds, 3.2% hits; HEK293 TREx D1 cells, calcium flux, dopamine EC80; hits give low values; in the data active = activity change below about -30%; also: % is scaled to controls: 0 for no effect and ±100 for the full control effect
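Allosteric or orthosteric antagonism assessed as attenuation of the calcium response to EC80 dopamine, added 180 s after compound, in induced HEK293 Trex D1 cells loaded with no-wash calcium dye.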
D1 ag: human D1 receptor agonism | P21728 | HEK293 T-REx D1 cells, calcium flux, agonist mode | activation, % at 2 µM | 360,000 compounds, 1% hits; in the data active = activation above about 30%; also: 0% is about no effect
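Tetracycline-induced HEK293 TREx D1 cells, force-coupled to calcium signalling, were dye-loaded with a no-wash calcium kit. Compound was pin-added after a 10 s baseline. Fluorescence was read kinetically at 1 cycle/s for 180 s, with calcium rises flagged as agonism.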
D1 PAM: potentiators of human D1 dopamine receptor. P21728. HEK293 TREx D1 cells, calcium flux, dopamine EC20 potentiation. potentiation, % at 10 µM. 360,000 compounds, 0.036% hits. AID 504651; in the data active = potentiation above about 30%; also: 0% is about no effect
D3 ag: agonists of human D3 dopamine receptor; 410,000 compounds, 0.58% hits; P35462; D3R DiscoveRx beta-arrestin cells, luminescence, 90 min; max activation, %; AID 652048; in the data active = max activation above about 30%; also: 0% is about no effect
Target sequence (P35462 whole entry, looked up): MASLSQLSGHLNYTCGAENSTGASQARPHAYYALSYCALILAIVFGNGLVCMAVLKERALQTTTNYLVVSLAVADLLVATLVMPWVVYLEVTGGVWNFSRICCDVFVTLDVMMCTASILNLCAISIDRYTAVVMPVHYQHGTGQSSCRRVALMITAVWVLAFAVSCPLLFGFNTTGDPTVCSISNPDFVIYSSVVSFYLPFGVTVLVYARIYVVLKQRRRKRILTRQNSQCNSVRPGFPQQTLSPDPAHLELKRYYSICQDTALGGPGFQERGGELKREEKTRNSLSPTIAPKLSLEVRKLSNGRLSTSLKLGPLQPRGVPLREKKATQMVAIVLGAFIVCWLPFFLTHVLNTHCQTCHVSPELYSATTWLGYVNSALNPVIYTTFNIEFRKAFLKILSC
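Cells at 1500/well, incubated overnight, then treated with pinned compounds (dopamine as control) for 90 min at 37 degrees C. DiscoveRx reagent added for 30 - 60 minutes at room temperature; luminescence read.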
DRD3 antagonist: blocks the human D3 dopamine receptor | 360,000 compounds, 2.5% hits | max response, negative = inhibition, % | P35462 | D3R cells, DiscoveRx beta-arrestin luminescence, antagonist mode; hits give low values; in the data active = max response below about -50%; inconclusive = no clear call, values can overlap the other calls; also: % is scaled to controls: 0 for no effect and ±100 for the full control effect
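Cells expressing the human receptor were seeded at 1500 cells/well, incubated overnight at 37 degrees C in 5% CO2, then exposed to library compounds with dopamine controls for 90 minutes at 37 degrees C before luminescent detection.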
Active calls of the source: *; ? = inconclusive; nt = no result shown; ! = not active in a repeat. An excerpt weighted towards active compounds, which were near 6% of everything screened.

SMILES | BCR signal inh | D1 antag | D1 ag | D1 PAM | D3 ag | DRD3 antagonist
COc1ccccc1NC(=O)CSc1nc2c(oc3ccccc32)c(=O)n1C | -12% | -12 | 4 | -5 | 31* | 67
CN1CCCN=C1/C=C/c1cccs1 | 4% | 0 | 1 | -1 | 0 | -58*
CN1CCN(c2ccc(NC(=O)c3ccc(C#N)cc3F)cc2Cl)CC1 | -8% | -15 | 8 | -3 | -5 | -57*
Cc1ccc2[nH]c3c(=O)n(CC(=O)N(CCN(C)C)Cc4ccccc4)ncc3c2c1 | nt | 8 | 3 | -7 | -10 | nt
COC(=O)c1ccc(CN2CCCC(CO)(Cc3ccccc3F)C2)cc1 (stereo not given) | 0% | -5 | 3 | -2 | -19 | -88*
O=C(COC(=O)C1=COCCO1)NCc1ccc(F)cc1 | 5% | 6 | 3 | 2 | -4 | 2
Cc1ccc(N2CCN(CC3CC=CCC3)CC2)cc1 (stereo not given) | ? | -24 | 1 | -11 | -39 | -141*
COc1ccc(Nc2ncc(C(=O)Nc3ccc(F)cc3F)c3ccccc23)cc1 | nt | -26 | 4 | 1 | 5 | nt
CCC1Cc2[nH][nH]c(=O)c2C(CC)O1 (stereo not given) | nt | nt | nt | nt | -4 | -26
COC(=O)c1c(NC(=O)c2ccc(S(=O)(=O)N3CCCC(C)C3)cc2)sc2c1CCN(C(C)C)C2 (stereo not given) | 0% | -4 | -1 | -2 | -14 | nt
Cc1ccc(Nc2nc(N)c([N+](=O)[O-])c(N3CCOCC3)n2)cc1 | -1% | -10 | 3 | 1 | 1 | 5
CCc1ccccc1NC(=S)N=Nc1c(O)n(C)c2ccc(S(=O)(=O)N3CCOCC3)cc12 | 18µM* | -4 | 2 | 3 | -1 | -12
Clc1cccc(Nc2ncnc3c2nc2n3CCCCC2)c1 | nt | 3 | -1 | 2 | 7 | nt
CCc1ccccc1Nc1ncnc2ccccc12 | -5% | -60* | 7 | -8 | 0 | 58
CCOc1ccccc1CN1CCN(S(=O)(=O)CC)CC1 | -1% | 27 | 0 | 7 | -5 | -51*
COc1ccc(CONS(=O)(=O)c2ccc(NC(C)=O)cc2)cc1Cl | -5% | -2 | 9 | 1 | 10 | -106*
COc1ccc(OC)c(S(=O)(=O)NCCc2sc(-c3ccc(C)cc3)nc2C)c1 | nt | -1 | 3 | 0 | -9 | nt
C=C(CN(C)C)C(=O)c1ccc(OC2OC(COC(C)=O)C(OC(C)=O)C(OC(C)=O)C2OC(C)=O)cc1 (stereo not given) | nt | nt | nt | nt | -16 | -82*
Cc1ccc(S(=O)(=O)NCc2nc3nc(C)cc(C)n3n2)c(C)c1 | -2% | -65*! | 4 | -8 | 0 | 1
COc1ccc(-c2nc3sc(CCNC(=O)C(=O)Nc4c(C)cccc4C)c(C)n3n2)cc1 | -3% | nt | -1 | 0 | -6 | nt
Cn1c(=O)c2c(nc(SCC(=O)Nc3ccc(OC(F)(F)F)cc3)n2Cc2cccc(C(F)(F)F)c2)n(C)c1=O | nt | 10 | 1 | -2 | 7 | nt
O=C(Nc1ccccc1C(=O)O)c1cccc(NC(=O)c2ccc(Br)o2)c1 | ? | 5 | 0 | 6 | -5 | 10
Cc1ccc(-c2nc3ccccc3[nH]2)cc1NC(=S)NC(=O)c1ccccc1Br | ? | -10 | 0 | -2 | -6 | -51*
COc1ccc(CNc2ncnc3c2[nH]c2cc(OC)c(OC)cc23)cc1 | -3% | 10 | 1 | -6 | -8 | -1
Cn1c(-c2ccc(F)cc2)cnc1NCc1ccccc1 | ? | -9 | 0 | -15 | -5 | -30
SMILES | BCR signal inh | D1 antag | D1 ag | D1 PAM | D3 ag | DRD3 antagonist
Cc1ccc(C(=O)N2CCN(Cc3cc(=O)n4nc(-c5ccccc5)sc4n3)CC2)cc1 | nt | -2 | 0 | 2 | -4 | nt
CC[C@H]1OC(=O)[C@H](C)C(=O)[C@H](C)[C@@H](O[C@@H]2O[C@H](C)C[C@H](N(C)C)[C@H]2O)[C@](C)(OC)C[C@@H](C)C(=O)[C@H](C)[C@H]2N(CCCCn3cnc(-c4cccnc4)c3)C(=O)O[C@]12C | nt | nt | nt | nt | -5 | nt
CN1CCC(=O)N([C@H](CSc2ccc(Br)cc2)Cc2ccccc2)CC1 | -2% | -1 | 9 | -6 | -48 | -21
CCn1cc2nc(SCc3cc(C)ccc3C)n(CCc3ccccc3)c(=O)c2n1 | nt | 63 | 11 | 9 | 4 | nt
COc1cc2nc(CN3CCN(S(=O)(=O)c4c(F)cccc4F)CC3)[nH]c(=O)c2cc1OC | ? | -32* | 5 | nt | -2 | -23
COc1ccc(-c2cnn3c4c(c(C)nc23)CCN4C(C)C)cc1OC | ? | -17 | 0 | 1 | 41* | 33
CCCCOc1ccccc1C1CC(=O)NC2=C1C(=O)CCC2 (stereo not given) | ? | -48* | 15 | -5 | -15 | -5
CN1CC(=O)Nc2cc(C(=O)O)ccc21 | -9% | -31* | -1 | -2 | 2 | nt
Cc1ccc(S(=O)(=O)CC(O)COc2ccc(F)cc2Cl)cc1 (stereo not given) | -1% | -12 | 1 | -5 | -9 | -64*
Cc1ccc(OCCCn2ccnc2)c(Br)c1 | -4% | -68* | 5 | -7 | 2 | -2
O=C(N/N=C/c1sc(N2CCOCC2)nc1-c1ccccc1)c1ccc(O)cc1 | ? | -9 | 3 | 0 | 1 | 8
O=S(c1cc(Cl)cc(Cl)c1O)c1cc(Cl)cc(Cl)c1O | nt | nt | nt | nt | 9 | 9
Nc1nnc(SC2CC(=O)N(c3ccccc3)C2=O)s1 (stereo not given) | ? | 0 | 0 | -1 | -1 | -55*
COCCNCC#CCOc1ccc(OC)cc1 | -1% | -10 | 2 | 0 | -11 | -6
COc1cc(/C=C2\C(C)=C(C#N)c3nc(N)c(C#N)c(C)c32)ccc1OCC(=O)O | 3% | -57* | 4 | -4 | 1 | 4
COc1ccc(CNCCC(c2ccccc2)c2ccc3c(c2)OCO3)cc1 (stereo not given) | ? | -16 | 133* | 3 | -20 | -74*
O=C(c1cccc(S(=O)(=O)N2CCc3ccccc32)c1)N1CCOCC1 | -2% | nt | nt | nt | -9 | 25
Cc1ccc(-n2nc3cc(C)c(NC(=O)c4ccc(-c5ccccc5)o4)cc3n2)cc1 | nt | 7 | 5 | -3 | 2 | nt
O=C(CSCc1ccccc1F)NCc1ccc(F)cc1 | 0% | -35* | 2 | 0 | -7 | 0
CCCCCN1C=CC=C/C1=C\C=C(C#N)C#N | 6% | 2 | 71* | 4 | 3 | -11
Cn1c(NCc2ccncc2)nc2cc(-c3ccsc3)sc2c1=O | nt | nt | nt | nt | 2 | 16
c1cn2c(-c3ccoc3)cncc2n1 | nt | nt | nt | nt | 0 | 23
CNC(=O)C(=O)Nc1c(C)cc(C)cc1C | 4% | -36* | 4 | 1 | 4 | 10
CN1CCN(C(c2ccccc2)c2ccccc2)CC1 | 4% | 17 | 3 | -1 | 0 | -80*

Assay outcomes (PubChem BioAssay)
